Drawing on PubChem BioAssay (EPA / NIEHS), this text covers outcome and AC50 for nine compounds.

Experiment [1] concerns zebrafish Peroxisome Proliferator-activated Receptor gamma (PPARg), gene 557037. Kind of experiment: ATG_zfPPARg_XSP2: Attagene TRANS-FACTORIAL Multi-Species (XSP2) HepG2 Assay for zebrafish Peroxisome Proliferator-activated Receptor gamma (PPARg) (AID 2283833).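 Note: actives increase reporter signal over DMSO so AC50 reflects activation.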 The procedure, abridged: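 HepG2 cells transiently transfected with GAL4-UAS reporter units expressing a zebrafish PPARg–GAL4 chimera; compound exposure 24 h. Reporter mRNA quantified by RT-PCR with fluorescent labelling and capillary electrophoresis; gain of signal fitted relative to DMSO baseline.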

The subject of experiment [2] is turtle Thyroid Hormone Receptor, alpha (TRa), gene 101949057. The experiment can be described thus: ATG_trTRa_XSP2: Attagene TRANS-FACTORIAL Multi-Species (XSP1) HepG2 Assay for turtle Thyroid Hormone Receptor, alpha (TRa) (AID 2283834).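 Note: hits raise reporter mRNA over the DMSO baseline so AC50 marks activators.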 The procedure, abridged: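 HepG2 cells transiently transfected with multiplexed GAL4-UAS reporter units expressing chimeric NR-Gal4 proteins were dosed for 24 hours. Reporter mRNA was quantified by RT-PCR with 6-FAM labelling and capillary electrophoresis, gain of signal scored against DMSO.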

A short description of experiment [3]: ATG_M_61_XSP2: Attagene TRANS-FACTORIAL Multi-Species (XSP2) HepG2 Assay for M61 Transcription Factor (Internal Marker) (AID 2283835; active = hit-call score of the fitted dose curve at least 0.9, where 1 is the maximum; inactive = score below 0.9;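 note: active means a rise in signal above the DMSO baseline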). The procedure, abridged:
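HepG2 cells transiently transfected with multiple GAL4-UAS reporter units; reporter mRNA measured 24 h after dosing by RT-PCR, fluorescent labelling and capillary electrophoresis. Medium contained 3 nM 6-alpha-fluorotestosterone and 1.5 nM norgestrel; internal marker, DMSO baseline.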

Experiment [4] has as its target human Thyroid hormone Receptor alpha (TRa), THRA (gene 7067) (UniProt P10827). The experiment can be described thus: ATG_hTRa_XSP2: Attagene TRANS-FACTORIAL Multi-Species (XSP2) HepG2 Assay for human Thyroid hormone Receptor alpha (TRa) (AID 2283838). An outline of the steps: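 HepG2 cells were transiently transfected with GAL4-UAS reporter units for chimeric human TRa-Gal4 and dosed for 24 hours, with 3 nM 6-alpha-fluorotestosterone and 1.5 nM norgestrel present. Reporter mRNA was quantified by RT-PCR, FAM labelling and capillary electrophoresis, with gain of signal fitted versus DMSO.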

For experiment [5], the target named is frog Thyroid hormone Receptor alpha (TRa), thra-a (gene 397942) (UniProt P15204). The experiment can be described thus: ATG_frTRa_XSP2: Attagene TRANS-FACTORIAL Multi-Species (XSP2) HepG2 Assay for frog Thyroid hormone Receptor alpha (TRa) (AID 2283839). An outline of the steps: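 HepG2 cells transiently transfected with multiplexed GAL4-UAS reporter units expressing chimeric frog TRα-Gal4; reporter mRNA read 24 h after dosing by RT-PCR, FAM-labelled primer extension, HpaI digest and capillary electrophoresis. Gain of signal fitted versus DMSO.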

For experiment [6], the target named is human Thyroid hormone Receptor beta (TRb), THRB (gene 7068) (UniProt P10828). The experiment can be described thus: ATG_hTRb_XSP2: Attagene TRANS-FACTORIAL Multi-Species (XSP2) HepG2 Assay for human Thyroid hormone Receptor beta (TRb) (AID 2283840).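 Note: actives raise reporter mRNA so potency reflects agonist-like gain of signal.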 The procedure, abridged:
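HepG2 cells were transiently transfected with GAL4-UAS multiplexed reporter units expressing chimeric NR-Gal4 proteins, dosed 24 h; reporter mRNA was quantified by RT-PCR, fluorescent labeling, HpaI digestion and capillary electrophoresis, fitted for gain of signal versus DMSO.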

The subject of experiment [7] is Sodium/Iodide Symporter (NIS), SLC5A5 (gene 6528). Kind of experiment: CPHEA_Stoker_NIS_Inhibition_RAIU: CPHEA's Radioactive Iodide Uptake (RAIU) Assay for Sodium/Iodide Symporter (NIS) Inhibition, Stoker and Laws Labs (AID 2283841). An outline of the steps:
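hNIS-HEK293T-EPA cells incubated 2 h at room temperature with compound (0.001–100 uM, 0.5% DMSO) and 329 pM final 125I in HBSS/10 mM HEPES, pH 7.4. Intracellular 125I counted; normalised to DMSO maximal uptake, triplicate, three biological replicates.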

Experiment [8] is described as follows: CPHEA_Stoker_NIS_Cytotoxicity: Cytotoxicity Assessment for CPHEA's Radioactive Iodide Uptake (RAIU) Assay for Sodium/Iodide Symporter (NIS) Inhibition, Stoker and Laws Labs (AID 2283897).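 For AC50: active means loss of ATP signal versus DMSO meaning cytotoxicity.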 The procedure, abridged: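 hNIS-HEK293T-EPA cells, human NIS expressed in HEK293T, treated 2 h with chemicals (0.001–100 uM, 0.5% final DMSO). ATP content read by CellTiter-Glo luminescence; loss of signal analysed relative to DMSO.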

Experiment [9] in a line: ATG_XTT_Cytotoxicity_XSP2: Cytotoxicity Assessment in the Attagene TRANS-FACTORIAL Multi-Species (XSP2) HepG2 Assay (AID 2283837). An outline of the steps: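 HepG2 cells, transiently transfected with multiple reporter constructs, exposed to chemical for 24 h. Cell number assessed with XTT fluorescence read-out; loss of signal fitted relative to DMSO.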
Another experiment deals with PGR (gene 5241) (UniProt P06401). Kind of experiment: TOX21_PR_BLA_Followup_Antagonist_ratio: Tox21 HEK293 Progesterone Receptor (PR) Antagonism Beta-lactamase Follow-Up Assay, Ratio (AID 2283934). An outline of the steps:
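HEK293T PR-UAS-bla, 2% CS-FBS; 6 hr plating, then cpd + R5020 (1 nM final), 16 hr 37C/5% CO2. B/G FRET substrate 2 h RT. Ratio ch2/ch1 vs DMSO; CellTiter-Glo viability multiplexed, autofluorescence checked.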

A short description of experiment [10]: TOX21_PR_BLA_Followup_Agonist_viability: Viability Assessment in the Tox21 HEK293 Progesterone Receptor (PR) Agonism Beta-lactamase Follow-Up Assay (AID 2283935).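 Note: cells exposed to compound for 16 hr at 37 °C; signal loss means lower viability so actives are cytotoxic.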 An outline of the steps:
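HEK293T PR-UAS-bla, 3,000 cells/well, 2% CS-FBS; 6 hr pre-incubation; cpd in DMSO, 16 hr 37C; LiveBLAzer 2 hr RT, then CellTiter-Glo 30 min RT, luminescence. Decrease = lost viability.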

Records with an inconclusive call do not appear. Calls of active or inactive are those of the source. Rule for the calls, unless noted: active = hit-call score of the fitted dose curve at least 0.9, where 1 is the maximum; inconclusive = response in the unintended direction; inactive = score below 0.9.

Sequence of frog Thyroid hormone Receptor alpha (TRa), thra-a (gene 397942) (P15204 whole entry, looked up, the tested form may be a part): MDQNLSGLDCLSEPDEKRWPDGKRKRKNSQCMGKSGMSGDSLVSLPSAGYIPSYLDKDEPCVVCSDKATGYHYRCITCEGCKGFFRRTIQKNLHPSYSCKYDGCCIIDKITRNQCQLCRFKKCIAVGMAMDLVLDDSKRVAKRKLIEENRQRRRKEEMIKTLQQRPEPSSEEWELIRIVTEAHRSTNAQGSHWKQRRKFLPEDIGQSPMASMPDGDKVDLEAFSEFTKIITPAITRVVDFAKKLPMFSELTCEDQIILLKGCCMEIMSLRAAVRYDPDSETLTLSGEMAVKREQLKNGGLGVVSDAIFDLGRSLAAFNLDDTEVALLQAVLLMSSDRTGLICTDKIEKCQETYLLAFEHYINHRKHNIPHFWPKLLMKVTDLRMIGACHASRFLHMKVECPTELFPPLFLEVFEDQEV
Sequence of human Thyroid hormone Receptor alpha (TRa), THRA (gene 7067) (P10827 whole entry, looked up, the tested form may be a part): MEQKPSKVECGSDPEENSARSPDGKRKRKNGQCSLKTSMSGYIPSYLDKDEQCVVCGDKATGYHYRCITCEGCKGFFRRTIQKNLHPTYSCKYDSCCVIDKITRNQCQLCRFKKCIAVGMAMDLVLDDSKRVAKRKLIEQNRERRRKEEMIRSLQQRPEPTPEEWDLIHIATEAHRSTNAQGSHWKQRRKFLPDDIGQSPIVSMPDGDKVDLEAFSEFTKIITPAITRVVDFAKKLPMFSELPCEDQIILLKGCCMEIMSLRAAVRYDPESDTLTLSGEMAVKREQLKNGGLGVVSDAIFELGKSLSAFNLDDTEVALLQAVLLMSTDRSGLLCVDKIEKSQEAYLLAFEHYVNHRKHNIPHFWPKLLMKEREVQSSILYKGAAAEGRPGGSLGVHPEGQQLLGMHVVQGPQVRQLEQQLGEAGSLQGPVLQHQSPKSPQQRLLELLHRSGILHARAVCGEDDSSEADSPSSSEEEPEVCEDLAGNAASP
Sequence of human Thyroid hormone Receptor beta (TRb), THRB (gene 7068) (P10828 whole entry, looked up, the tested form may be a part): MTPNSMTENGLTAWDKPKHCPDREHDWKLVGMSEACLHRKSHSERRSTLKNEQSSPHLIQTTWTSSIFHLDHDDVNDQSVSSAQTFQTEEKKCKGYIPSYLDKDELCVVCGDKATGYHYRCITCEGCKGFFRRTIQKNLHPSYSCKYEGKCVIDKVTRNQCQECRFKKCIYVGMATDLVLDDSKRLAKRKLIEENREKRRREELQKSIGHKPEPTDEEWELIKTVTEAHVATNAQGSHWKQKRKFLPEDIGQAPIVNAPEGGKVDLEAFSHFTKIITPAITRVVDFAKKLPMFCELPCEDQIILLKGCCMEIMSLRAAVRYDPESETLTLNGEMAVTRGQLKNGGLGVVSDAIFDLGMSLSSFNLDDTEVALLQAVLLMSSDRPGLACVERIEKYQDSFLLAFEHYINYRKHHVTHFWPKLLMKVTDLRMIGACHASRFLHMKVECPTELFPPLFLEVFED
Sequence of PGR (gene 5241) (P06401 whole entry, looked up): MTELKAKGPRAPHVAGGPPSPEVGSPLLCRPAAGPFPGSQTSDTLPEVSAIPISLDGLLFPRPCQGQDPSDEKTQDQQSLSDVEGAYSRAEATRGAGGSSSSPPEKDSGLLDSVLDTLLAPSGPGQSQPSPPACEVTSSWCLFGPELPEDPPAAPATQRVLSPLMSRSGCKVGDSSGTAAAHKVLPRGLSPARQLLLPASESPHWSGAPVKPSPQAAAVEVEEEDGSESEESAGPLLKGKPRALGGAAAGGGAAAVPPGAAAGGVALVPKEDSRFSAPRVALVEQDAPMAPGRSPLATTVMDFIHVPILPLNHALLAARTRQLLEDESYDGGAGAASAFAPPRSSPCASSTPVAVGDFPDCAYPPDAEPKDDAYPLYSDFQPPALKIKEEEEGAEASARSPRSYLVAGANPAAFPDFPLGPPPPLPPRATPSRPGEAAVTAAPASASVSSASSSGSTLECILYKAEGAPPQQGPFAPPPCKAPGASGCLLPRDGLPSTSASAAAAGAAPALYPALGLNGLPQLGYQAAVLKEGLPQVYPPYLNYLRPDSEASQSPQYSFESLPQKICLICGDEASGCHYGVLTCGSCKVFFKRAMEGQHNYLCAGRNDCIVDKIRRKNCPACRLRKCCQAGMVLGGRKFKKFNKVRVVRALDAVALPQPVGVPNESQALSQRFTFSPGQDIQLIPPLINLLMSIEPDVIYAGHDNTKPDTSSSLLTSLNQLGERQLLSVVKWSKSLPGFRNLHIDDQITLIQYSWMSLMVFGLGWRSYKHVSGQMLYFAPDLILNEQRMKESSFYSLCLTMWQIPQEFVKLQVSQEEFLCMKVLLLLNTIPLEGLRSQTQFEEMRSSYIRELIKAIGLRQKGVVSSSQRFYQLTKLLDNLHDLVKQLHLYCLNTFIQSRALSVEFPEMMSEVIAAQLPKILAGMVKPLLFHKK

As for `COP(=S)(OC)Oc1ccc(SC)c(C)c1`, the outcome in experiment [1], in experiment [2], in experiment [3], in experiment [4], in experiment [5] and in experiment [6] was inactive. In addition, the outcome in experiment [7] and in experiment [8] was inactive.

For `C[C@H]1[C@H](c2ccc(Cl)cc2)SC(=O)N1C(=O)NC1CCCCC1`, the result in experiment [7] and in experiment [8] was inactive.

Turning to `O=C(O)C(F)(F)C(F)(F)C(F)(F)C(F)(F)C(F)(F)C(F)(F)C(F)(F)F`, the compound was called inactive in [1], in experiment [3], in [5], in experiment [6] and in [7].

As for `CC[C@H](C)[C@H]1O[C@]2(C=C[C@@H]1C)C[C@@H]1C[C@@H](C/C=C(\C)[C@@H](O[C@H]3C[C@H](OC)[C@@H](O[C@H]4C[C@H](OC)[C@@H](O)[C@H](C)O4)[C@H](C)O3)[C@@H](C)/C=C/C=C3\CO[C@@H]4[C@H](O)C(C)=C[C@@H](C(=O)O1)[C@]34O)O2` (tested in a mixture with another compound), the result in experiment [7] and in [8] was inactive.

As to `CC1(c2ccc(Oc3ccccc3)cc2)OC(=O)N(Nc2ccccc2)C1=O` (configuration not stated), the result in experiment [7] was inactive. Also, the AC50 (as a rule, the concentration giving half of the maximal activity seen) in experiment [8] is 5.4 µM (active).

Regarding `CCOC1Oc2ccc(OS(C)(=O)=O)cc2C1(C)C` (configuration not stated), the result in experiment [7] and in experiment [8] was inactive.

With `O=C1c2ccccc2C(=O)N1SC(Cl)(Cl)Cl`, in experiment [7], the AC50 was 11.6 µM (active). Further, the result in [8] was inactive.

Turning to `CCOCN(C(=O)CCl)c1c(C)cccc1CC`, the result in experiment [6] was inactive.

As for `COP(=S)(OC)Oc1ccc([N+](=O)[O-])cc1`, the result in [1], in experiment [2], in experiment [9], in experiment [4], in experiment [5] and in experiment [6] was inactive. For the same compound, in experiment [10], the compound was called inactive. Further, the AC50 with PGR (gene 5241) is 38.4 µM (active).
